HTR5A ag – activates human HTR5A in OPRM1-OPRD1 agonist counter-screen | P47898 | HTR5A agonist assay, luminescence, cell-based | activation, % at 9.3 µM | actives 0.61% (n = 340,000) | AID 504692; in the data active means activation mostly above about 9.5%, no sharp cut-off; inactive means mostly below about 7.6%;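 further: 0% = cells with vehicle only and 100% = reference agonist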
MOR-DOR ag – OPRM1-OPRD1 heterodimerization agonism; P35372+P41143; cells, luminescence; actives 0.3% (n = 340,000); AID 504326; activation, % at 9.3 µM;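 further: 0% = vehicle-treated cells and 100% = reference agonist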
Target sequence (P35372 whole entry, looked up): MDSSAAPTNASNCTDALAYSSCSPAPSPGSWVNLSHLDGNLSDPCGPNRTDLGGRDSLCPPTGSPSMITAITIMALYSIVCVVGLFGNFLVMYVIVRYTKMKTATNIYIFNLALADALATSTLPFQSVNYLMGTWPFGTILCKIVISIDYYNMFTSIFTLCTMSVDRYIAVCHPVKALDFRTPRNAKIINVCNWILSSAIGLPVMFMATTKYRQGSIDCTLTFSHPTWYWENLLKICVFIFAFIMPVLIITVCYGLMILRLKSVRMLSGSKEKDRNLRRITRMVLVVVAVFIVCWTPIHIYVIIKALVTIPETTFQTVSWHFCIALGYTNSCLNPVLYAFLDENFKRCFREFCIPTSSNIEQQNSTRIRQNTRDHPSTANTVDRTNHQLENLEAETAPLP
Target sequence (P41143 whole entry, looked up): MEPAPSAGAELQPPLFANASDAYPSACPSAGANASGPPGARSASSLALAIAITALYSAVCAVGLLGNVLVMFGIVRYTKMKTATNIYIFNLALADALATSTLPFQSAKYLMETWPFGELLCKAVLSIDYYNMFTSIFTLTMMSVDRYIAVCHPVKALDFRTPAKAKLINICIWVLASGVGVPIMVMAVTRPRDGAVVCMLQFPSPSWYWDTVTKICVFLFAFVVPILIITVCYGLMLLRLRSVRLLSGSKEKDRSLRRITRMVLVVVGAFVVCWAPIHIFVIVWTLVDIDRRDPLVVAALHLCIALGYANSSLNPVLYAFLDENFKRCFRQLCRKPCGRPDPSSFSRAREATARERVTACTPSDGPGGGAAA
MOR-DOR inv ag – mu-delta opioid heterodimer inverse agonism. inhibition, % at 9.3 µM. actives 0.21% (n = 340,000). P35372+P41143. AID 504357. cell-based MOR-DOR heterodimer luminescence; in the data active means inhibition above about 22%, passing the limit was not always enough;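 further: 0% = cells with DMSO and 100% = wells without cells with DMSO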
HTR5A inv ag – HTR5A inverse agonism, opioid heterodimer counter-screen | inhibition, % at 9.3 µM | actives 0.083% (n = 340,000) | P47898 | HTR5A cell line, luminescence; in the data active means inhibition mostly above about 23%, no sharp cut-off; inactive means mostly below about 18%;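 further: 0% = cells with DMSO and 100% = no-cell wells with DMSO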
MOR-DOR ag conf – OPRM1-OPRD1 heterodimer agonism, confirmation. actives 45% (n = 830). activation, % at 9.3 µM. AID 504904. shares compounds with MOR-DOR ag. cells, MOR-DOR heterodimerization, luminescence complementation;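 further: 0% = vehicle-treated cells and 100% = reference agonist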
HTR5A ag counter – HTR5A agonism, opioid heterodimer counter-screen | shares compounds with MOR-DOR ag | HTR5A agonist counterscreen, cell luminescence | activation, % at 9.3 µM | actives 8% (n = 830) | AID 504905; in the data active means activation above about 17%;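 further: 0% = vehicle-treated cells and 100% = reference agonist response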
OPRM1-D1 inv cf – confirmation of human OPRM1-OPRD1 heterodimerization inverse agonists | shares compounds with MOR-DOR inv ag | cells expressing OPRM1/OPRD1 heterodimer, luminescence | inhibition, % at 9.3 µM | actives 20% (n = 580) | AID 504900; in the data active means inhibition above about 32%;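 further: 0% = cells with DMSO and 100% = wells lacking cells with DMSO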
HTR5A inv count – counter-screen for OPRM1-OPRD1 inverse agonists: human HTR5A inverse agonism. shares compounds with MOR-DOR inv ag. 580 tested, under 10 active. HTR5A-expressing cells, luminescence. AID 504914. inhibition, % at 9.3 µM; call rule not given here;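 further: 0% = cells with DMSO and 100% = no-cell wells with DMSO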
Numbers without * were called inactive; i = inactive; . = not tested or not shown; + = active, no number. A selection: hits, their analogues and other compounds. The true share with any hit is near 1.1%. Unless noted, no stated cut-off is given here; in the data, active means activation above about 18%; inactive means the rest.

SMILES	HTR5A ag	MOR-DOR ag	MOR-DOR inv ag	HTR5A inv ag	MOR-DOR ag conf	HTR5A ag counter	OPRM1-D1 inv cf	HTR5A inv count
CSc1ccccc1NP1(=O)OCC(C)([N+](=O)[O-])CO1 (configuration not stated)	-2	-3	14	7	.	.	.	.
N=C(N)c1c(O)n(C2CCCCC2)c(=O)n(C2CCCCC2)c1=O	-3	11	-56	9	.	.	.	.
COC(=O)c1c(N)n(Cc2ccc(OC)cc2)c2nc3ccccc3nc12	-2	-7	32*	-13	.	.	-15	0
Brc1ccc(Oc2cc(Br)c(Br)cc2Br)c(Br)c1	7	-2	8	-29	.	.	.	.
CCc1ccccc1NC(=O)N1C[C@H]2C[C@@H](C1)c1cccc(=O)n1C2	2	-3	13	-13	.	.	.	.
COCCCn1c(N)c(C(=O)OCCOC)c2nc3ccccc3nc21	-3	-5	20	7	.	.	.	.
Cn1ncnc2c(=O)n(C)c(=O)nc1-2	20*	31*	-143	-3	.	.	.	.
CC(=O)[C@H]1CCC2C3CC[C@H]4C[C@@H](O)CC[C@]4(C)C3CC[C@@]21C (some centres not stated)	-4	-1	4	14	.	.	.	.
C[C@H]1CCC/C=C/C2C[C@H](O)CC2[C@H](O)/C=C/C(=O)O1 (some centres not stated)	1	-7	38*	-2	.	.	19	-3
CCN(CC)P(=O)(Oc1ccccc1)Oc1ccccc1	-1	-1	5	14	.	.	.	.
Clc1ccc(C(c2ccc(Cl)cc2)n2cc[n+](CC(OCc3ccc(Cl)cc3Cl)c3ccc(Cl)cc3Cl)c2)cc1 (configuration not stated)	20	63*	-347	-10	50*	10	.	.
COc1ccc(C(CNC(=O)Cc2ccc(Cl)c(Cl)c2)N(C)C)cc1 (configuration not stated)	-1	121*	i	3	8	6	.	.
COc1cc2c3cc1Oc1cc(ccc1O)C[C@@H]1c4c(cc(OC)c(O)c4Oc4ccc(cc4)C[C@H]3N(C)CC2)CCN1C	11	34*	-189	-23	65*	-4	.	.
CN(C)C1(CNC(=O)Cc2ccccc2F)CCCCC1	-1	2	-7	3	.	.	.	.
C[C@]12CCC3C(CCC4=CC(O)CC[C@@]43/C=N/O)C1(O)CCC2C1=CC(=O)OC1 (some centres not stated)	29*	69*	-355	-106	38*	22*	.	.
C[C@]12CC[C@H](O)C[C@H]1CC[C@@H]1[C@@H]2C[C@@H](O)[C@]2(C)[C@@H](C3=CC(=O)OC3)CC[C@]12O	34*	69*	-385	-63	40*	30*	.	.
O=c1c2ccccc2nc(/C=C/c2ccc(O)cc2)n1-c1ccccc1O	-3	-3	17	7	.	.	.	.
CC1=NCCc2c1[nH]c1ccccc21	5	19*	-108	-40	6	12	.	.
CC1CC2(O)c3no[n+]([O-])c3CCC2N1O (configuration not stated)	-2	-5	25	24	.	.	.	.
CC(CN1CCOCC1)OC(=O)Cc1ccccc1 (configuration not stated)	0	-2	8	5	.	.	.	.
Cc1nc2c(=O)n(C)c(=O)nc-2n(C)n1	-2	20*	-101	6	22*	-2	.	.
CC1CN(O)C2CCc3c(no[n+]3[O-])C12O (configuration not stated)	3	-5	31*	-29	.	.	-29	3
COCCOC(=O)c1c(N)n(Cc2ccco2)c2nc3ccccc3nc12	-1	-5	29*	3	.	.	3	5
CCCCn1c(NS(=O)(=O)c2ccccc2)c(C(=O)OCC)c2nc3ccccc3nc21	0	-6	32*	13	.	.	-16	-14

Screening results deposited in PubChem BioAssay by The Scripps Research Institute Molecular Screening Center.
